PubChem BioAssay (NCI)
Where “and” joins values, the source holds several entries; their conditions need not be identical. Identical values can stand only once. About 79,000 compounds went through this panel and 15% of them were active in at least one assay; those are over-represented in the sample as a whole. Calls of active or inactive are those of the source. Rule as the data show it: active = growth inhibition above about 70%; inactive = the rest.

Key:
[1] = NCI Yeast Anticancer Drug Screen. Data for the rad50 strain (AID 155);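 also: 0% = growth of vehicle-only cultures of the same strain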; details: S. cerevisiae rad50 strain growth inhibition; at 50.0 µM; hits give high values
Outline: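 Inhibition values express reduced yeast growth in compound-treated cultures relative to vehicle-treated controls.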

[2] = NCI Yeast Anticancer Drug Screen. Data for the mec2-1 strain (AID 157); details: S. cerevisiae mec2-1 strain, at 50.0 µM, hits give high values
Outline: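 Mutant yeast (mec2-1) grown with compound; growth inhibition relative to vehicle control reported.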

[3] = NCI Yeast Anticancer Drug Screen. Data for the sgs1 mgt1 strain (AID 161);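 also: 0% = growth of cultures given vehicle only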; details: S. cerevisiae sgs1 mgt1 strain, at 50.0 µM, hits give high values
Outline: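 Growth of a repair-deficient yeast mutant was monitored after compound treatment and expressed as inhibition relative to vehicle-treated cultures.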

[4] = NCI Yeast Anticancer Drug Screen. Data for the cln2 rad14 strain (AID 165);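 also: 0% = growth equal to vehicle treated cultures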; details: S. cerevisiae cln2 rad14 strain, at 50.0 µM, hits give high values
Outline: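 Readout is yeast growth inhibition versus vehicle-treated controls, using a strain with cln2 and rad14 alterations exposed to compound.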

[5] = NCI Yeast Anticancer Drug Screen. Data for the bub3 strain (AID 167); details: S. cerevisiae bub3 mutant strain, at 50.0 µM, hits give high values
Outline: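 Steps: expose the mutant yeast strain to compound; grow alongside vehicle-treated cultures; measure growth; express inhibition against the vehicle cultures.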

[6] = NCI Yeast Anticancer Drug Screen. Data for the mlh1 rad18 strain (AID 175); details: S. cerevisiae mlh1 rad18 strain growth inhibition; at 50.0 µM; hits give high values
Outline: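 Genetically defined yeast (DNA repair-deficient) exposed to compounds; growth inhibition determined relative to vehicle.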

Measured: growth inhibition

CC(O)COc1ccc(C2CCCCC2)cc1 (centres undefined)
inactive: [1] 27.9% and 8% | [2] 10.4% and -21.6% | [3] 7.3% and 16.4% | [4] -10.2% and -25.9% | [5] -2.55% and -5.5% | [6] -11.6% and 13%

Nc1c2c(nc3ccccc13)CCCC2 (tested in a mixture with another compound)
inactive: [1] -7.95% and -12.2% | [2] -20.4% and -22.8% | [3] -14.9% and -14% | [4] 9.6% and 9.4% | [5] -21.2% and -18.6% | [6] -11.7% and -0.1%

NC(=S)N/N=C/c1ccc([N+](=O)[O-])cc1
inactive: [1] 40.4% and 11.5% | [2] 29.7% and 13.2% | [3] 29.2% and 4.5% | [4] 24.1% and 20.6% | [5] 5.7% and 3.7% | [6] 30.9% and 5.95%

COc1ccc(-c2cc(-c3ccco3)c(C#N)c(=O)n2C2OC(COC(C)=O)C(OC(C)=O)C(OC(C)=O)C2OC(C)=O)cc1 (centres undefined)
inactive: [1] 8.3% and -23% | [2] 12.3% and 1.9% | [3] 23.9% and 4% | [4] 42.2% and 8.8% | [5] 16.8% and -2.2% | [6] 11.1% and -19.1%

CCc1ccc(NCc2cc(OC)c(OC)c(OC)c2)cc1
inactive: [1] 22.8% and 3.85% | [2] -3.9% and -6.2% | [3] 25.9% and 33% | [4] -4.45% and -2.55% | [5] 40% and 38.9% | [6] -55.3% and -23.8%

COc1ccc(/C=C2/N=C(N/N=C\C(O)C(O)C(O)CO)NC2=O)cc1 (centres undefined)
inactive: [1] 1% and 34.4% | [2] 12.4% and 17.6% | [3] 3.55% and 13.3% | [4] 26.4% and 1.4% | [5] -6.95% and 21.9% | [6] -46% and 18.8%

CN(C)CC1CCCCC(CN(C)C)C1=O (centres undefined)
inactive: [1] -23.1% and -15.7% | [2] -5.8% and 2.95% | [3] -14.8% and -8.7% | [4] 4.4% and -52.7% | [5] -11.8% and 7.95% | [6] -13.6% and -8.7%

CC12CCC(C(=O)OC1=O)C2(C)C (centres undefined)
inactive: [1] 3.8% and -0.45% | [2] -8.2% and 4.05% | [3] -46.8% and -13.5% | [4] 28.1% and -51% | [5] -29.8% and 0.35% | [6] -55% and -0.75%

Nc1nc(N)c(Br)c(=O)[nH]1
inactive: [1] -11.3% and 9% | [2] -36.4% and -24.6% | [3] -11.3% and -38.1% | [4] 12.2% and -83.6% | [5] -10.9% and -13.3% | [6] -6.75% and -21.4%

C/C=C(\C)C(=O)O
inactive: [1] 17.6% and -9.95% | [2] 9.3% and -5.05% | [3] -4.9% and -41.8% | [4] 13.2% and 2.25% | [5] 11.4% and -42.2% | [6] 25% and 9.75%

O=c1nc(-c2ccccc2)cc(CC(O)(c2ccc(C(F)(F)F)cc2)c2ccc(Cl)c(Cl)c2)[nH]1 (centres undefined)
inactive: [1] 1.8% and 28.8% | [2] 15% and 15.4% | [3] 5.55% and 25.8% | [4] -17.8% and -26.6% | [5] 25.7% and 54.4% | [6] 8.35% and 11.3%

CC(=O)c1ccc(-c2ccccc2-c2ccccc2)cc1
inactive: [1] -9.3% and 43.7% | [2] 5.95% and 3.5% | [3] 3.6% and 16.4% | [4] -21.2% and -26.1% | [5] -0.3% and 4.35% | [6] 1.15% and 33.1%

O=[N+]([O-])c1ccc(N=Cc2ccc(Cl)cc2)cc1
inactive: [1] -0.2% and 4.6% | [2] -6.05% and 4.9% | [3] -23.2% and -2.25% | [4] -0.2% and -40.4% | [5] 5.85% and 7.9% | [6] -4.15% and -3.05%

C=CCN(CC=C)c1nc2ccccc2c(=O)[nH]1
inactive: [1] 39.6% and -6.7% | [2] 24.2% and -3.7% | [3] 22.5% and -3.8% | [4] 7.9% and -60.1% | [5] -2.25% and -12.4% | [6] 17.2% and 0.45%

CN(C)CC1CCCC(CN(C)C)C1=O (centres undefined)
inactive: [1] -13.4% and -21.9% | [2] 26.9% and -9.95% | [3] -16% and -39.5% | [4] 33% and -30.4% | [5] -16.1% and -22.1% | [6] -2% and -13.8%

O=C1CC2(CC=CCC23OCCO3)CC(CI)O1 (centres undefined)
inactive: [1] -14.1% and 7.75% | [2] -8.25% and -1.25% | [3] 3.1% and 24.8% | [4] 5.9% and 5.1% | [5] -10.2% and 10.9% | [6] 10.7% and 9.55%

O=C1CC(=P(c2ccccc2)(c2ccccc2)c2ccccc2)C(=O)O1
inactive: [1] 24.1% and -0.65% | [2] 24.5% and -1% | [3] 13.2% and 0% | [4] 14.7% and 9.8% | [5] 10.8% and -4.15% | [6] 12.2% and 5.5%

Cn1c(=O)c2[nH]cnc2n(C)c1=O
inactive: [1] 4.5% and 10.1% | [2] -16.1% and 2.3% | [3] -35.5% and -20.8% | [4] -23.8% and -9.25% | [5] -3.95% and -2.2% | [6] 19.1% and 2.8%

Cc1[nH]n(-c2ccc(S(=O)(=O)O)cc2)c(=O)c1N=Nc1ccccc1
inactive: [1] -0.4% and -2.2% | [2] 6.55% and -21.9% | [3] -10% and 2.1% | [4] 0.95% and 8.8% | [5] 10.8% and 4.1% | [6] -0.6% and 15.1%

CC(=O)OCC1OC(CCC#N)C(OC(C)=O)C(OC(C)=O)C1OC(C)=O (centres undefined)
inactive: [1] 10.7% and 1.7% | [2] 15.5% and 14.2% | [3] 17.4% and 2.35% | [4] -12% and -1.35% | [5] 9.3% and -4.05% | [6] 13.6% and 11.3%

NNC(=O)NC(N)=O
inactive: [1] -48.6% and -20.2% | [2] -26.1% and -25.7% | [3] -27.2% and -9.95% | [4] -20.4% and -17.9% | [5] 1.2% and -27.1% | [6] -4.3% and -22.3%

Cc1ccc2c(c1)P(=O)(O)c1cc(C)ccc1S2(=O)=O
inactive: [1] -0.75% and 4.5% | [2] 11.2% and -2.65% | [3] 6.75% and -4.1% | [4] -1.1% and -1.2% | [5] 0.45% and -9.3% | [6] -1.1% and -0.2%

Nc1ccc2ccc(O)cc2c1
inactive: [1] 24.8% and 29.8% | [2] -0.5% and 8.5% | [3] 24.9% and 16.8% | [4] 21.8% and -22.2% | [5] 13.6% and 25.8% | [6] 19% and 24.6%

CC(CCC(=O)O)(c1ccc(O)cc1)c1ccc(O)cc1
inactive: [1] 10.4% and -8.8% | [2] -0.85% and -15.6% | [3] -12.8% and -51.6% | [4] -44.4% and -33.4% | [5] -2.7% and -17.2% | [6] 22.8% and -15.6%

CN(C)C=C(S(C)(=O)=O)S(C)(=O)=O
inactive: [1] 10.2% and -24.7% | [2] -2.05% and -9.9% | [3] 20.1% and -9.85% | [4] -17.5% and 4.25% | [5] 5.8% and 14.9% | [6] 9.1% and -14.8%

CN(C)N=Nc1ccc(C(=O)O)cc1
inactive: [1] 27.6% and 12.6% | [2] 22.1% and -1.3% | [3] 28.6% and 20.9% | [4] -0.05% and -0.65% | [5] 16.9% and -21.1% | [6] 26.6% and 7.65%

O=C(O)/C=C(\F)C(=O)O
inactive: [1] -9.8% and 14.7% | [2] -14.2% and 7.95% | [3] -3.05% and 10.9% | [4] -1.6% and -9.15% | [5] 3.65% and -20.8% | [6] 0.7% and 11.6%

O=C(CC(=O)c1ccc(Cl)cc1)Cc1ccc2ccccc2n1
inactive: [1] 8.9% and 43.4% | [2] 29.4% and 38.6% | [3] 37.2% and 33.5% | [4] 45% and 39.2% | [5] 52.3% and 51% | [6] 45.3% and 10.2%

C/C(C=O)=C\c1ccc(N(C)C)cc1
inactive: [1] -36.5% and 5% | [2] -21.8% and 2.5% | [3] -20.6% and -13.9% | [4] -44.8% and 13.2% | [5] 16.5% and 8.5% | [6] -4.45% and 13.6%

CC(=O)C(C)(CCC#N)CCC#N
inactive: [1] -7.25% and 12.7% | [2] 12.1% and -9.2% | [3] -1.4% and -1% | [4] -3.95% and -36.5% | [5] 9.35% and -5.15% | [6] -12.1% and 27%

O=C(O)C1(O)C[C@@H](O)C(O)[C@H](O)C1 (some centres undefined)
inactive: [1] 4.9% and -19.3% | [2] 0.15% and -14.2% | [3] -3.65% and -30.1% | [4] 21.2% and 23.8% | [5] -4.65% and -2.35% | [6] 3.6% and -2.65%

CC(=O)OC1COC(n2cnc3c(=S)nc[nH]c32)C(OC(C)=O)C1OC(C)=O (centres undefined)
inactive: [1] 24.2% and -2.35% | [2] -0.1% and -1.6% | [3] 21.3% and -16.4% | [4] 18.4% and -19.2% | [5] 0.7% and 1.65% | [6] 7.35% and -11.9%

NC(N)=S
inactive: [1] -10.2% and 7% | [2] -2.4% and -11.8% | [3] -6.1% and 9% | [4] 32.8% and 1.9% | [5] 3.75% and 3.8% | [6] 0.35% and -9.45%

CCCOC(=O)c1ccc(OCC)cc1
inactive: [1] 22.4% and -20.6% | [2] 8.2% and -9.8% | [3] 12.6% and 3.1% | [4] -8% and -42.6% | [5] -11.2% and -16.6% | [6] 15.2% and -23.6%
